# Test system: Sam68 (KHDRBS1)
# Assay: Sam68 small-molecule binders, primary screen, biochemical, small-molecule microarray, 635 nm fluorescence (AID 1125);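 further: score merges 667 nm channel intensity with signal to noise over triplicate slides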
# Settings: small-molecule microarray binding, higher = more signal
row,Structure (SMILES),composite z-score
1,CC=CC(O)C1C=CC2C(=O)N(C)C(=O)C2N1Nc1ccc([N+](=O)[O-])cc1[N+](=O)[O-] (stereo not given),-0.52
2,O=C(O)[C@]1(Cc2ccccc2)N=C(c2ccc(OCCCO)cc2)O[C@@H]1c1ccccc1,-1.24
3,[N-]=[N+]=NCc1ccccc1[C@H]1OC(c2ccc(OCCCO)cc2)=N[C@@]1(CCS(=O)(=O)c1ccccc1)C(N)=O,1.3
4,Cc1c(NC(=O)/C(C#N)=C/C=C/c2ccc(N(C)C)cc2)c(=O)n(-c2ccccc2)n1C,1.22
5,COc1ccc([Si](C)(C)[C@@H]2[C@@H](CCO)O[C@]3(C(=O)N(Cc4cccc(N5C(=O)c6cccc7cccc5c67)c4)c4ccccc43)[C@H]2C)cc1,0.262
6,COc1c(C)cc(-c2cc3c(c(Cc4ccccc4)n2)[Si](C(C)C)(C(C)C)OC3)cc1C,0.0189
7,CON(C)C(=O)C=C1C[C@@H](c2cccc(Cl)c2)O[C@@H](c2cccc(Cl)c2)O1,0.474
8,COc1ccc(NN2C(C(O)c3ccccn3)C=CC3C(=O)N(C4CCCCC4)C(=O)C32)cc1 (stereo not given),1.3
9,CC(=O)n1cc(C(O)C2C=CC3C(=O)N(c4ccccc4)C(=O)C3N2Nc2ccccc2)c2ccccc21 (stereo not given),0.897

# Test system: Chordin-like protein 2 (CHRDL2)
# Assay: CHRDL2 small-molecule binders, primary screen, biochemical, small-molecule microarray, 635 nm fluorescence (AID 1126);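 further: printed compound slides probed with Chrdl2 protein at 4 µg/mL for 1 h at 4 C; score merges 667 nm emission intensity with signal to noise over three replicate slides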
# Settings: small-molecule microarray binding, fluorescence 635 nm; higher = more signal
row,Structure (SMILES),composite z-score
1,O=C1C2C=CC(C(O)c3cc(C(F)(F)F)cc(C(F)(F)F)c3)N(Nc3ccc([N+](=O)[O-])cc3)C2C(=O)N1c1ccccc1 (stereo not given),-0.298
2,COCCOC(=O)N1C(=O)[C@@]2(c3cc(C#CC4(O)CCCCCC4)ccc31)[C@H](C(=O)N1CCCCCCC1)[C@H]1C(=O)O[C@H](c3ccccc3)[C@H](c3ccccc3)N1[C@@H]2c1ccc(OCCO)cc1,1.52
3,CC(C)CNC(=O)[C@@H]1c2ccccc2C(=O)N(Cc2cc(F)cc(C(F)(F)F)c2)[C@H]1c1ccc(CO)cc1,-0.182
4,CCOC(=O)[C@H]1C/C=C/C[C@H](C(=O)OCC)C(=O)O[C@H]2[C@@H](OC)O[C@H](CO)[C@@H](OC(=O)CCc3ccccc3)[C@@H]2OC1=O,-0.203
5,C=CC[C@@]1(C(=O)O)N=C(c2ccc(OCCCO)cc2)O[C@@H]1c1ccccc1,-0.713
6,CCOC(=O)[C@@H]1[C@@H]2C(=O)N(CC)C(=O)[C@@H]2C[C@@H]1Sc1ccccc1,-0.235
7,CC(C)CN1C(=O)[C@@]2(c3ccc([N+](=O)[O-])cc3)CC(=O)N(CC34CC5CC(CC(C5)C3)C4)[C@@H]2c2ccc(CO)cc21,-1.52
8,C=CC[C@@]1(C(=O)N2CCCCC2)N=C(c2ccc(OCCCO)cc2)O[C@@H]1c1ccccc1,0.453
9,C=CCOC(=O)[C@H]1[C@@H]2C(=O)O[C@@H](c3ccccc3)[C@@H](c3ccccc3)N2[C@@H](c2ccc(OCCOC(=O)[C@H]3C[C@H]4C(=O)N[C@@H](Cc5ccccc5)C(=O)N4[C@H]3c3ccc(O)cc3)cc2)[C@]12C(=O)Nc1ccc(I)cc12,1.23
10,C=CC[C@@]12N=C(c3ccc(OCCCO)cc3)O[C@@H]1c1ccccc1N(CCS(=O)(=O)c1ccccc1)C2=O,0.992
11,CC(C)N1CC=CC23O[C@@H]4C=CCCOC(=O)C4[C@H]2C(=O)N(CCO)[C@@H]3C1=O (stereo not given in full),-0.414
12,CCOC(=O)C[C@H]1[C@H](OC(=O)c2ccc(-c3ccccc3)cc2)[C@@H](NC(=O)C2CCCCC2)c2cc(OCCCO)ccc2N1C(=O)c1ccccc1,0.372
13,C=CCN1Cc2ccccc2C[C@@]2(N=C(c3ccc(OCCCO)cc3)O[C@H]2c2ccccc2)C1=O,0.185
14,O=C1O[C@H](c2ccccc2)[C@H](c2ccccc2)N2[C@H]1[C@@H](C(=O)O)[C@]1(C(=O)Nc3ccccc31)[C@H]2c1ccc(O)cc1,-0.632
15,CN(C)CCCNC(=O)[C@@]1(C)c2ccccc2C(=O)N(Cc2cc(C(F)(F)F)cc(C(F)(F)F)c2)[C@H]1c1ccc(CO)cc1,-1.03
16,CCOC(=O)C[C@H]1[C@H](OC(=O)c2ccc(C(=O)c3ccccc3)cc2)[C@@H](NC(=O)c2ccc3ccccc3c2)c2cc(OCCCO)ccc2N1C(=O)c1ccccc1,-0.257
17,Cc1c(NC(=O)/C(C#N)=C/C=C/c2ccccc2[N+](=O)[O-])c(=O)n(-c2ccccc2)n1C,0.704
18,C=CC[C@]12N=C(c3ccc(OCCCO)cc3)O[C@H]1c1ccccc1N(C)C2=O,0.76

row,Structure (SMILES),composite z-score
1,CC(C)CCC[C@@H](C)[C@H]1CC[C@@]2(C)C3=C(CC[C@]12C)[C@@]1(C)CC[C@H](OC(=O)c2ccc(Br)cc2)C(C)(C)C1CC3 (stereo not given in full),0.498
2,Cc1ccc(F)cc1S(=O)(=O)N[C@@H]1CCN(Cc2ccc(Oc3ccccc3)cc2)C1,0.861
3,COC(=O)[C@H](Cc1ccccc1)N1CC(/C=C/C2CC2)=C[C@@H]1[C@@H](O)Cc1ccccc1,0.779
4,CCN(CC)c1ccc(N2CC=CC34O[C@@H]5/C=C\CCC(C)OC(=O)C5[C@H]3C(=O)N(CCO)[C@@H]4C2=O)cc1 (stereo not given in full),-1.01
5,Cc1ccc(S[C@]2(C(=O)NC3CC3)CC(=O)N(Cc3ccccc3Cl)[C@@H]2c2ccc(CO)cc2I)cc1,0.506
6,C[C@]1(C(=O)NCCN2CCOCC2)c2ccccc2C(=O)N(Cc2ccc(OC(F)(F)F)cc2)[C@H]1c1ccc(CO)cc1,-1.15
7,C[C@H]1C2=C3C(CC[C@H]4C(OCc5ccc(F)cc5C(F)(F)F)OC[C@](C)([C@@H]34)N(C(=O)OC(C)(C)C)C2)C2COC(=O)OCC21 (stereo not given in full),-1.67
8,COCCOC(=O)N1C(=O)[C@@]2(c3cc(C#CCNC(N)=O)ccc31)[C@H](C(=O)N1CCCCCCC1)[C@H]1C(=O)O[C@H](c3ccccc3)[C@H](c3ccccc3)N1[C@@H]2c1ccc(O)cc1,0.626
9,Cc1ccc(C(C)CC(O)C2C=CC3C(=O)N(c4ccccc4)C(=O)C3N2Nc2ccc(C(C)C)cc2)o1 (stereo not given),-0.527
10,CC=CC(O)C1C=CC2C(=O)N(C)C(=O)C2N1Nc1ccc([N+](=O)[O-])cc1[N+](=O)[O-] (stereo not given),0.001
11,O=C(O)[C@]1(Cc2ccccc2)N=C(c2ccc(OCCCO)cc2)O[C@@H]1c1ccccc1,-1.65
12,[N-]=[N+]=NCc1ccccc1[C@H]1OC(c2ccc(OCCCO)cc2)=N[C@@]1(CCS(=O)(=O)c1ccccc1)C(N)=O,-0.0208
13,Cc1c(NC(=O)/C(C#N)=C/C=C/c2ccc(N(C)C)cc2)c(=O)n(-c2ccccc2)n1C,0.568
14,COc1ccc([Si](C)(C)[C@@H]2[C@@H](CCO)O[C@]3(C(=O)N(Cc4cccc(N5C(=O)c6cccc7cccc5c67)c4)c4ccccc43)[C@H]2C)cc1,-0.512
15,COc1c(C)cc(-c2cc3c(c(Cc4ccccc4)n2)[Si](C(C)C)(C(C)C)OC3)cc1C,0.198
16,CON(C)C(=O)C=C1C[C@@H](c2cccc(Cl)c2)O[C@@H](c2cccc(Cl)c2)O1,0.648
17,COc1ccc(NN2C(C(O)c3ccccn3)C=CC3C(=O)N(C4CCCCC4)C(=O)C32)cc1 (stereo not given),-0.203
18,CC(=O)n1cc(C(O)C2C=CC3C(=O)N(c4ccccc4)C(=O)C3N2Nc2ccccc2)c2ccccc21 (stereo not given),0.8

# From PubChem BioAssay
